Most compounds without a hit are left out; they make up all but 4.3% or so of the library.
SMARCA2 act – increases SMARCA2 function in MMTV reporter cells; hit rate 1% among 370,000; MG213 cells, MMTV-luciferase reporter, dexamethasone, overnight; activation, % at 9.1 µM; in the data active = activation above about 7.8%;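 note: 0% = vehicle wells and 100% = reference activator wells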
MITF act – MITF TRPM1 promoter activation in melanoma cells. SK-MEL-5 TRPM1-promoter luciferase, 24 h; % of positive control, neutral wells = 0. hit rate 0.75% among 300,000. activation, % at 12.5 µM;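 active = mean activation of at least 80% with every replicate also reaching 80%; inconclusive = mean reaches 80% but some replicate falls short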;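 note: 0% = neutral control wells and 100% = parthenolide positive control wells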
AF4-AF9 inh – inhibitors of human MLL-AF4/AF9 interaction | hit rate 0.47% among 350,000 | P42568 | AID 651704 | AlphaScreen, biotin-AF4 peptide binding to FLAG-AF9 | inhibition, % at 10 µM;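 active = every replicate reaching a set inhibition limit, whatever the replicate mean, cut at about 25% in these data; inconclusive = mean inhibition reaches that limit but some replicates miss it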;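 note: 0% = plate neutral control median and 100% = total signal loss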
Target sequence (P42568 whole entry, looked up): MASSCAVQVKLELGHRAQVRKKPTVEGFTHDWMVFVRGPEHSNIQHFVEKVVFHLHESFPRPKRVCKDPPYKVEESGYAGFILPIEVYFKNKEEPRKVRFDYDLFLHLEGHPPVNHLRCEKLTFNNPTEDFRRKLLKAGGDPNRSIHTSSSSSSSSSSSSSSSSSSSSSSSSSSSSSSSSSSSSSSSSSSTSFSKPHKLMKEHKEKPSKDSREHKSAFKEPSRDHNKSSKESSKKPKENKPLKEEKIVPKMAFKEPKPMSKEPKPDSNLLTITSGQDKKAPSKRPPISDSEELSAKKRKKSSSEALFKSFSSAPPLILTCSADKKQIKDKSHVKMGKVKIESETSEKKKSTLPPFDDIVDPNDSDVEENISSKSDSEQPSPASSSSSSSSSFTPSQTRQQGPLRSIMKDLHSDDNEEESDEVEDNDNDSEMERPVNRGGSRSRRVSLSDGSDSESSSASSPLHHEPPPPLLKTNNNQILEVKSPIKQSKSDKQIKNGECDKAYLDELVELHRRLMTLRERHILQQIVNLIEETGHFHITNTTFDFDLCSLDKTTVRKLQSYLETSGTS
Wnt act – activates Wnt/beta-catenin signaling in a reporter cell assay; hit rate 1.2% among 300,000; activator, plate reader; AID 743398; activation, % at 9.35 µM; in the data active = activation above about 30%, passing the limit was not always enough; inconclusive = no clear call, values can overlap the other calls;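 note: 0% = neutral control wells and 100% = positive control wells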
FGF22 binding – FGF22 (human) thermal shift binding; recombinant FGF22 thermal shift, SYPRO orange fluorescence; percent of sucrose octasulfate shift, DMSO zero; activity (Tm shift, normalised), % at 9.99 µM; hit rate 1.5% among 340,000;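 active = mean Tm shift, scaled 0 neutral to 100 positive control, at about 1.3% or above, every replicate too, limit read from the data; inconclusive = no clear call, values can overlap the other calls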
Target sequence (Q9HCT0 whole entry, looked up): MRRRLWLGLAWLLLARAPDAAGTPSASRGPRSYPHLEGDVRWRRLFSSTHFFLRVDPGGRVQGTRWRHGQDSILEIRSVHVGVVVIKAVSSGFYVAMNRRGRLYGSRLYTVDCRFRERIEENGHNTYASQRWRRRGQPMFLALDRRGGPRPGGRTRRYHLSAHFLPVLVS
esBAF inh – blocks esBAF chromatin remodeling in mouse ES cells | Bmi1-luciferase knock-in reporter, 24 h; 100% = twice the neutral-well signal | reporter increase, % at 12.5 µM | hit rate 2% among 350,000 | AID 602393; in the data active = activation above about 40%; inconclusive = no clear call, values can overlap the other calls;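 note: 0% = median of the plate's neutral control wells and 100% = double that signal; a rise in the Bmi1 reporter signal indicates esBAF inhibition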
SMARCA2 act conf – confirmation of SMARCA2 (BRM) function activators; MG213 cells, MMTV-luciferase with dexamethasone, luminescence, overnight; MG213 cells expressing E1A, Rb sequestered; DMSO wells 0%, reference activator 100%; hit rate 30% among 3,500; activation, % at 9.1 µM; shares compounds with SMARCA2 act; AID 652260;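 active = activation above its plate's cutoff, the mean activation of tested wells plus 3 SD, cut at about 7.9% in these data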
GAL4-VP16 Luc – counter-screen for SMARCA2 activators: GAL4-VP16 luciferase reporter activation; activation, % at 9.1 µM; hit rate 41% among 3,500; HEK293 GAL4-VP16 pG5luc reporter, luciferase luminescence; scaled: DMSO wells 0%, SAHA wells 100%; AID 686939; shares compounds with SMARCA2 act;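 active = activation above the solvent-only control well mean plus 3 SD, averaged across control plates, cut at about 5.2% in these data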
Active calls of the source: *; ? = inconclusive; · = no result given.

SMILES | SMARCA2 act | MITF act | AF4-AF9 inh | Wnt act | FGF22 binding | esBAF inh | SMARCA2 act conf | GAL4-VP16 Luc
NC[C@H](Cc1ccccc1)NCCCCC1CCCCC1 | 0 | 5 | 8 | -4 | 0 | -5 | · | ·
Cc1cc(OCc2cn3cccnc3n2)ccc1Cl | 8.4* | 16 | · | · | · | · | 8.5* | 5.6*
CC(=O)C1=C(C)NC(SCC(=O)c2ccc(Cl)c(Cl)c2)=C(C#N)C1c1ccco1 (stereo not drawn) | 8.6* | -6 | 9 | -5 | 0 | -4 | -5 | 0
O=C(C[C@H]1CC[C@@H](NC(=O)Nc2ccc(C(F)(F)F)cc2)[C@H](CO)O1)NCCN1CCCC1 | · | · | 6 | · | 0 | -6 | · | ·
C[C@H]1CN([C@@H](C)CO)S(=O)(=O)c2ccc(C#CC3CCCC3)cc2O[C@H]1CN(C)C(=O)Cc1ccccc1 | · | · | 1 | · | 0 | 9 | · | ·
CC(C)C[C@H]1CN([C@@H](Cc2ccc(O)cc2)CN2CCC[C@@H]2CN2C(=S)NC[C@@H]2Cc2ccccc2)C(=S)N1CC1CCCCCC1 | -1 | · | -53 | -4 | 0 | -4 | · | ·
CCNC(=O)C[C@H]1CC[C@H]2[C@H](COc3ccc(NC(=O)NC(C)C)cc3C(=O)N2C)O1 | · | · | -3 | · | 0 | 5 | · | ·
CNC[C@@H]1Oc2ccc(NC(=O)CCC(F)(F)F)cc2CC(=O)N([C@H](C)CO)C[C@H]1C | · | · | -12 | · | 0 | 0 | · | ·
CCOC(=O)CC(=O)c1[nH]c(C)c(C(=O)OCC)c1C | 1 | 49 | -5 | 2 | 0 | · | · | ·
CCCN1[C@@H]2c3ccc(-c4ccc(F)cc4)c(=O)n3C[C@@H]2[C@@H](CO)[C@@H]1C(=O)OC | · | · | -1 | · | 0 | -1 | · | ·
COCC(=O)Nc1c(C(=O)Nc2cccc(OC)c2)oc2ccccc12 | 10* | 97* | · | ? | · | 26 | 12* | 6.2*
O=C1CC(N2CCCN(Cc3ccccc3)CC2)=NC(=O)N1c1ccc(Br)cc1 | -3 | · | · | · | · | · | · | ·
CS(=O)(=O)n1nc(-c2ccc(Cl)cc2)nc1N | 8.5* | 24 | -1 | -1 | 42 | · | 1 | 1
C[C@@H]1CN([C@H](C)CO)C(=O)c2cccc(NC(=O)Nc3ccc4c(c3)OCO4)c2O[C@H]1CN(C)C(=O)Nc1ccc(C(F)(F)F)cc1 | · | · | 9 | · | 0 | 5 | · | ·
Cc1ccc2oc3nc(C)c(C(=O)O)cc3c(=O)c2c1 | -1 | -9 | · | · | · | · | · | ·
CCOC(=O)c1cccc(NC(=O)c2cncc(Br)c2)c1 | 9.0* | 50 | · | 22 | · | · | 5 | 3
COc1ccc(Cc2c(-c3cccc(Cl)c3)nc3ccc(Cl)cn23)c(C)c1 | 7 | · | 3 | 13 | 0 | 6 | · | ·
COc1ccc(NC(=O)N(C)C[C@@H]2Oc3c(NS(=O)(=O)c4c(C)noc4C)cccc3C(=O)N([C@@H](C)CO)C[C@@H]2C)cc1 | · | · | -2 | · | 0 | -1 | · | ·
O=C(Nc1ccc(F)cc1)c1cnccn1 | 8.7* | · | -3 | -3 | 0 | 6 | 2 | 2
O=C(CN1CCOCC1)N1[C@@H](CO)[C@@H]2c3ccccc3NC[C@@H]21 | · | · | 0 | · | -1 | 2 | · | ·
CC(=O)c1ccc(NC(=O)CSc2nc(=O)cc(N)n2-c2ccccc2)cc1 | 8.6* | 67 | -1 | 12 | 0 | 63* | 7 | 8.8*
CN(N=Nc1ccc([N+](=O)[O-])cc1)c1ccccc1 | 0 | 70 | 7 | 15 | 0 | · | · | ·
CCCN1C[C@H](C)[C@@H](OC)CN(C)C(=O)c2cc(NC(=O)Nc3c(C)noc3C)ccc2OC[C@H]1C | · | · | -1 | · | 0 | 2 | · | ·
O=C(NCc1ccco1)C1CCCN(S(=O)(=O)c2ccccc2F)C1 (stereo not drawn) | -2 | · | · | · | · | · | · | ·
N#C/C(=C/c1ccc(N2CCOCC2)o1)c1nc2ccccc2[nH]1 | 9.7* | 3 | · | 0 | · | 6 | 16* | 17*
SMILES | SMARCA2 act | MITF act | AF4-AF9 inh | Wnt act | FGF22 binding | esBAF inh | SMARCA2 act conf | GAL4-VP16 Luc
CCn1c(SCC(=O)c2ccc(O)c(O)c2)nnc1-c1ccccc1OC | 0 | -4 | · | · | · | 23 | · | ·
O=C(C[C@H]1CC[C@H]2[C@@H](COC[C@H](O)CN2S(=O)(=O)c2ccccc2)O1)Nc1ccccc1 | · | · | -1 | · | 0 | -4 | · | ·
CCCOc1ccc(C(=O)NNC(=S)NC(=O)c2cccs2)cc1 | 13* | -14 | 2 | -6 | 0 | -20 | 3 | 0
COc1ccccc1C1N=C(c2ccccc2C)NO1 (stereo not drawn) | 4 | 68 | -3 | 29 | 0 | · | · | ·
Cc1nc2ccccc2nc(C)c1=NOCc1ccc(C#N)cc1 | 0 | 3 | · | 4 | · | · | · | ·
COc1ccc(NC(=O)N(C)C[C@@H]2Oc3ccc(NC(=O)Cc4ccccc4)cc3CC(=O)N([C@H](C)CO)C[C@@H]2C)cc1 | · | · | 3 | · | · | 7 | · | ·
CCOC(=O)/C(C#N)=C/c1c(Oc2cc(C)cc(C)c2)nc2ccccn2c1=O | 8.2* | -25 | · | 4 | · | · | -3 | 0
C=CCn1cnc2c(c1=O)c1nc3ccccc3nc1n2/N=C/c1cccc(OC)c1OC | 8.2* | 39 | 7 | -3 | 0 | 18 | -4 | 4
Cc1csc(NC(=O)c2cccc(C)c2C)n1 | 6 | 73 | · | · | · | · | · | ·
COCC(=O)N1CC[C@@H]2[C@@H](CO)Nc3ccc(-c4cccc(C(=O)N(C)C)c4)cc3[C@@H]21 | · | · | · | · | · | 0 | · | ·
C[C@H]1CN(c2ccc(N3CCNC[C@@H]3C)cc2C#N)CCN1Cc1ccccc1 | 11* | · | · | -3 | 0 | · | -2 | 0
COCC(=O)Nc1ccc2c(c1)[C@H]1C[C@@H](CC(=O)N3CCOCC3)O[C@@H](CO)[C@H]1O2 | · | · | -1 | · | 0 | -2 | · | ·
Cc1ccc(/C=c2/sc3n(c2=O)CCCN=3)o1 | 8.7* | · | · | · | · | 53* | 6 | 4
COc1ccc(CN=C2NC(=O)CC(C(=O)Nc3ccc(F)cc3)S2)cc1 (stereo not drawn) | 8.3* | 1 | · | · | · | · | -1 | -1
C[C@H]1CN([C@@H](C)CO)C(=O)Cc2cc(NS(=O)(=O)c3cccs3)ccc2O[C@@H]1CN(C)C(=O)Nc1ccc2c(c1)OCO2 | · | · | -3 | · | 0 | -1 | · | ·
CCCNC(=O)N(C)C[C@H]1Oc2ncc(-c3ccc(C(=O)N(C)C)cc3)cc2C(=O)N([C@H](C)CO)C[C@@H]1C | · | · | -34 | · | 0 | 2 | · | ·
CC(=O)c1ccc(N2CCN(S(=O)(=O)c3ccc4c(c3)C(Cl)(Cl)C(=O)N4)CC2)cc1 | 10* | · | 2 | -1 | 0 | -9 | 4 | 1

Screening results: PubChem, several laboratories
